Source: PubChem (National Center for Advancing Translational Sciences (NCATS))
A549 viability: A549 cytotoxicity, counter-screen for Nrf2 inhibitors; Potency, µM (highest dose often 46 µM), inactives show at the highest dose activity change, negative = cytotoxicity, hits mostly inhibitors; A549 ARE-Fluc cells, CellTiter-Fluor viability, 18-24 h; 0.16% of 390,000 active; further: potency means the concentration at half of the fitted maximal effect; on the % scale 0 is the no-effect control and ±100 the full control effect
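A549 ARE-Fluc cells in 5% FBS OPTI-MEM, 5000 cells/well, rested 2 h then exposed to compounds in concentration-response for 18-24 h at 37 °C. Viability by CellTiter-Fluor fluorescence (Ex 405/Em 525) after 30 min; luciferase luminescence (BugLite, 15 min, RT) read afterwards.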
mIDH1 inhibitor: blocks human mutant IDH1 R132H enzyme | IDH1-R132H enzyme, NADPH consumption, diaphorase/resazurin fluorescence | Potency, µM (titrated, usually from 76.6 µM), inactives show at the highest dose activity change, negative = inhibition, actives largely listed as inhibitors | 0.093% of 390,000 active; further: potency means the concentration at half of the fitted maximal effect; on the % scale 0 is the no-effect control and ±100 the full control effect; nearly all actives have a fitted effect of over 65% in size
Target sequence (O75874 whole entry R132H, stated change not applied): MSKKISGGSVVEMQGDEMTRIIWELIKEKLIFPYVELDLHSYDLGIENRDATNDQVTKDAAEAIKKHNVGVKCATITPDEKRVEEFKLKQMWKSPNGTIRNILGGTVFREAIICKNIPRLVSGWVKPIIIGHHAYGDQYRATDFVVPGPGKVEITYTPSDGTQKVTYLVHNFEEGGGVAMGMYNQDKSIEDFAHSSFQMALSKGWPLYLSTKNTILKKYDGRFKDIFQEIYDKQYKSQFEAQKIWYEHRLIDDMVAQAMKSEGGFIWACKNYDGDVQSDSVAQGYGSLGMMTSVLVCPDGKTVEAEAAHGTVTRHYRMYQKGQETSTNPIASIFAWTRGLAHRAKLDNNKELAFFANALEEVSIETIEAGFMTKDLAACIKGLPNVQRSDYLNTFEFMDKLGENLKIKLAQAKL
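IDH1-R132H (0.5 ug/mL) preincubated 30 min with compound, then NADPH (0.016 mM) and alpha-KG (2 mM) added; 80 min at RT, pH 7.5. Remaining NADPH coupled via diaphorase/resazurin to fluorescence (540/590 nm); concentration-response curves normalized to no-enzyme control.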
Nrf2 activator: activates Nrf2 signaling; Potency, µM (highest dose often 46.1 µM), for the others: at the highest dose activation, usual class: activators; AID 624171; AREc32 ARE-luciferase reporter (MCF7-derived line), luminescence, 24 h; 0.31% of 410,000 active; further: potency means the concentration at half of the fitted maximal effect; % of control where 0% means no effect; nearly all actives have a fitted effect of over 65% in size
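Quantitative high-throughput format: AREc32 reporter cells, 1000 per well, received compound by pin transfer and were incubated 24 hr at 37 deg C, 5% CO2, before Steady-Glo luminescence detection.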
12-LOX inh: inhibitors of human 12S-lipoxygenase ALOX12; purified 12hLO, xylenol orange hydroperoxide absorbance; Potency, µM (top dose mostly 108 µM), for the others: top-dose activity change, negative = inhibition, most hits filed as inhibitors; 1.1% of 580,000 active; further: potency means the concentration at half of the fitted maximal effect; on the % scale 0 is the no-effect control and ±100 the full control effect
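Purified human 12hLO at 150 nM in 25 mM Hepes, 0.01% Triton X-100, pH 7.0, preincubated 15 min at room temperature with compound. Reaction started with 40 uM arachidonic acid, 30 min at room temperature. Hydroperoxide measured by Fe-xylenol orange, 573/405 nm absorbance ratio.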
LDHA inh: blocks human lactate dehydrogenase A; P00338; purified LDHA, NADH/diaphorase-resazurin fluorescence; hits give low values; activity change, % (values are at about 110 or 230 µM); 0.15% of 480,000 active; AID 1347041; in the data active means activity change below about -30%; inconclusive means mostly about -25% to -30%;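 further: plate controls were DMSO wells for no effect and wells without enzyme for full effect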
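Resorufin fluorescence (ex540/em590), read at 0 and 20 min after diaphorase/resazurin addition, reports the NADH left after a 5 min room-temperature reaction of 2 nM human LDH5 with 0.06 mM NADH and 0.2 mM pyruvate.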
Nrf2 block: blocks Nrf2 signaling. A549 ARE-Fluc reporter, luciferase luminescence, 18-24 h. Potency, µM (series often up to 46 µM), without a hit: at the top dose activity change, negative = inhibition, most hits filed as inhibitors. 2.1% of 360,000 active. AID 504444; further: potency means the concentration at half of the fitted maximal effect; on the % scale 0 is the no-effect control and ±100 the full control effect; nearly all actives have a fitted effect of over 60% in size
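In this cell-based qHTS, ARE-driven firefly luciferase in A549 cells reports Nrf2 activity; the luminescent signal after BugLite lysis is the measured value, with a prior CellTiter-Fluor read for cell health.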
Active calls of the source: *; ? = inconclusive; · = not tested or not shown; ! = a repeat was not active; [ ] = remark or other dose. Only some compounds are listed: those with a hit (about 2.7% of all), similar ones and a draw of the others. Unless noted, the call rests on the fitted dose curve; in most records, active means well fitted curve in the direction sought with a large enough effect; inconclusive means small, poorly fitted or top-dose-only effect, or another doubt; inactive means no such curve, though single readings can be large; an effect the other way counts as inactive or inconclusive.

SMILES	A549 viability	mIDH1 inhibitor	Nrf2 activator	12-LOX inh	LDHA inh	Nrf2 block
COc1ccccc1NS(=O)(=O)c1cc(NC(=O)c2ccc(Cl)nc2)ccc1Cl	?	5%	0%	-1%	-1	23µM*
C/C=C/Oc1ccc(C(=O)/C(=C\c2cccnc2)c2nc3ccccc3o2)cc1	·	·	·	26%	6	·
CC1CCc2c(sc(NC(=O)c3cccs3)c2C(=O)O)C1 (stereo not given)	?	-2%	0%	?	-40*	?
CCN(CC)C(=S)Sc1ccc([N+](=O)[O-])cc1	·	·	·	5.6µM*	3	·
CCCCCc1ccc(OCCCC[n+]2ccccc2)c(CCCCC)c1	?	7%	-2%	·	0	18µM*
COc1ccc(OCc2nc(C(=O)N3CCC4(CCCN(C)C4=O)C3)co2)cc1 (stereo not given)	·	·	·	17%	·	·
O=C(Nc1cccc(Cl)c1)c1cc(N=Nc2ccc([N+](=O)[O-])cc2Cl)ccc1O	?	-1%	5%	0%	-46*	-25%
CCCCc1c(C)c(C#N)c2nc3ccccc3n2c1NCCN(C)C	6.5µM*	0%	-1%	18%	-1	6.5µM*
Cn1c(/C=C/c2ccc(Cl)cc2)nc2ccccc2c1=O	1%	1%	13%	0%	0	?
COc1ccc(-c2ccc3c(c2)C2CC3CCN2C(=O)OCc2ccccc2)cc1 (stereo not given)	8%	2%[38.3 µM]	7%	?	0	?
CCNc1c(NS(=O)(=O)c2ccc(F)cc2)c(=O)oc2ccccc12	·	·	·	2%	-2	·
O=C1c2cc(N3CCOCC3)nc(-c3ccccc3F)c2CN1CC1CC1	·	·	·	-22%[176 µM]	·	·
CCN(CC)C(=O)C1CCN(S(=O)(=O)c2ccc3oc4ccccc4c3c2)CC1	-4%	2%	0%	3%	-10	21µM*
S=C(NCCc1ccncc1)Nc1ccccc1	2%	-4%	1%	-2%	-4	3%
N=c1ccn(CC(=O)c2ccc(-c3ccccc3)cc2)cc1	?	1%	6%	-7%	2	7.3µM*
C[N+]1(CC[N+]2(C)CCCCC2)CCCCC1	·	·	·	4µM*	1	·
CCOC(=O)CSc1nc2sc3c(c2c(=O)n1-c1ccccc1)CC(C)(C)SC3	·	·	·	4%	-8	·
COC(=O)c1cc(-c2c(C)oc3cc(OC(C)C)ccc3c2=O)c(C)o1	1%	0%	3%	-28%	-2	?
C[C@]12CC[C@@H]3c4cc(O)c(O)cc4CC[C@H]3[C@@H]1CC[C@@H]2O	-13%	-11%	23%	7.9µM*	18	-2%
CC12CCC3c4ccc(O)cc4CCC3C1CCC2O (stereo not given)	·	·	·	51%	·	·
COc1cccc(NC(=O)c2cccc(N3C(=O)C4C5C=CC(C5)C4C3=O)c2)c1 (stereo not given)	?	3%	0%	-23%	-3	18µM*
CCCCCCCCc1ccc(C(=O)CCN(C)C)cc1	·	·	·	13µM*	5	·
COc1cc(C(=O)NNC(=O)CCNC(=O)c2ccc3ccccc3c2)cc(OC)c1OC	·	·	·	?	0	·
FC(F)Oc1ccc(-c2ccnc(=S)[nH]2)cc1	·	·	·	?	3	·
CC[n+]1c(/C=C/Nc2ccccc2)sc2ccccc21	-8%	4%	4%	?	-5	-25%
SMILES	A549 viability	mIDH1 inhibitor	Nrf2 activator	12-LOX inh	LDHA inh	Nrf2 block
CC1CCCCN1C(=O)c1cc2cc([N+](=O)[O-])ccc2oc1=O (stereo not given)	·	·	·	16%	1	·
CCn1c(=O)n(CC)c2cc(N3CCCC3)c(NC(=O)c3cc(Cl)ccc3OC)cc21	?	?	0%	3%	-1	21µM*
O=C(Oc1ccccc1)c1cc(O)c(O)c(O)c1	·	·	0%	·	-35*	·
O=C(CSc1nccc(C(F)(F)F)n1)c1ccccc1	·	·	·	?	-8	·
Oc1ccc(/C=N/n2c(-c3ccccc3)n[nH]c2=S)cc1Br	0%	12%	3%	32µM*	-4	1%
CC1CCCN(C(=O)N2c3ccccc3Sc3ccccc32)C1 (stereo not given)	?	4%	0%	-3%	3	16µM*
Cc1ccc(-c2csc(N3CCC[C@@H]3C(=O)NCCn3c(C(F)(F)F)nc4ccccc43)n2)cc1	-12%	21%	6%	2%	0	?
COc1ccc(NS(=O)(=O)c2ccc3[nH]c4c(c3c2)CCCCC4)cc1	?	15%	0%	?	-6	16µM*
COc1ccc(S(=O)(=O)N2CCOC2CNC(=O)C(=O)NCCc2c[nH]c3ccccc23)cc1 (stereo not given)	-8%	-5%	0%	1%[57.4 µM]	2	7.3µM*
Cc1ccc(S(=O)(=O)/N=C(\N)Nc2nc(C)c3ccc(C)cc3n2)cc1	-7%[1.84 µM]	7%	2%	?	-3	8.2µM*
O=C1ON=C(c2ccc(Cl)cc2)/C1=C/c1ccc(O)cc1	-21%	-4%	0%	32µM*	-15	-1%
COCCNc1nc(NCc2ccccc2OC)c2cnn(C)c2n1	6%	·	5%	13µM*	4	·
COC(=O)C1CCCCN1S(=O)(=O)c1cc(C)ccc1F (stereo not given)	·	·	·	-1%	3	·
S=C(Nc1ccccc1)N1CCC(Cc2ccccc2)CC1	-16%	6%	0%	0%	-6	16µM*
CNC(=O)c1ccc(NS(=O)(=O)c2ccc(C(C)(C)C)cc2)cc1	·	·	·	5%	-6	·
CC(C)C(=O)NCCNC(=O)C1CC=CCC1 (stereo not given)	·	·	·	14%	1	·
CCOC(=O)COc1ccc2c(=O)c(-c3ccc(OC)c(OC)c3)c(C(=O)OCC)oc2c1	-2%	12%	0%	0%	-1	4%
CS(=O)(=O)c1ccc(C(=O)OCC(=O)NC(=O)NC2CCCCC2)cc1[N+](=O)[O-]	3%	·	·	·	-1	?
Cc1cccc(CSC(Nc2ccc(F)cc2)=C(C#N)C#N)c1	-27%	2%	20%	-6%	1	18µM*
